# Experimental data from PubChem BioAssay (NCATS).
# “And” between values parts separate entries of the source, which are not always exact repeats. Equal entries are not always repeated. Unmarked numbers belong to inactive results. Records with an inconclusive call do not appear. The source made the active and inactive calls. Unless noted, calls follow the shape of the dose curve; as a rule, active = well fitted curve in the direction sought with a large enough effect; inconclusive = small, poorly fitted or top-dose-only effect, or another doubt; inactive = no such curve, though single readings can be large; an effect the other way counts as inactive or inconclusive.
# Experiments:
# PA-1 = experiment: Primary qHTS to identify gynecologic anti-cancer compounds using libraries of approved drugs and bioactive compounds (AID 1345084); conditions: Gynecologic cancer cell panel viability, ATPlite luminescence, 48 h; series mostly up to 57.5 µM; also: nearly all actives have a fitted effect of over 55% in size; also: potency is read from the fitted curve at half-maximal effect
# Outline: (§1)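 Cells, 1,000 per well, plated 16 h, then exposed 48 h at 37 C to compounds. Viability by ATPlite luminescence after 15 min at room temperature.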
# SKOV3 = experiment: as above; conditions: Gynecologic cancer cell panel viability, ATPlite luminescence, 48 h; series mostly up to 57.5 µM
# Outline: as §1
# [1] = Drug repurposing screens with cells derived from glioblastoma tumor samples (AID 1345199); conditions: GBM patient neurospheres viability, ATP luminescence, 48 h; also: nearly all actives have a fitted effect of over 40% in size; also: potency is read from the fitted curve at half-maximal effect; as to activity, negative = cell killing: % is scaled to controls: 0 for no effect and ±100 for the full control effect
# Outline: (§2)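 Four patient lines of CD133+ GBM neurospheres were screened at several concentrations; hits were retested in those lines plus three slower-growing GBM lines, using 48-hour treatment and ATP-based viability.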
# astro = experiment: as above; conditions: viability, ATP luminescence, 48 h; series mostly up to 45.9 µM
# Outline: as §2
# OV90 = experiment: Primary qHTS to identify gynecologic anti-cancer compounds using libraries of approved drugs and bioactive compounds (AID 1345084); conditions: Gynecologic cancer cell panel viability, ATPlite luminescence, 48 h; series mostly up to 57.5 µM; also: nearly all actives have a fitted effect of over 55% in size; also: potency is read from the fitted curve at half-maximal effect
# Outline: as §1
# Tov112D = experiment: as above; conditions: Gynecologic cancer cell panel viability, ATPlite luminescence, 48 h; series mostly up to 57.5 µM
# Outline: as §1
# Tov-21-G = experiment: as above; conditions: Gynecologic cancer cell panel viability, ATPlite luminescence, 48 h; series mostly up to 57.5 µM
# Outline: as §1
# [2] = qHTS assay to identify inhibitors of the type 1 interferon - major histocompatibility complex class I in skeletal muscle: Counter screen cell viability and HiBit confirmation (AID 1347412); conditions: iHSKM muscle cells + IFN-b, HiBiT or CellTiter-Glo, 24 h, at 45.9 µM (top of the series); also: % is scaled to controls: 0 for no effect and ±100 for the full control effect; nearly all actives have a fitted effect of over 60% in size
# Outline: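 After 24 h with human IFN-beta (4 ng/ml) and compound titrations (top 46 uM final, 1:3, 12 points), HLA-B HiBit myoblasts were lysed for either Nano-Glo HiBiT luminescence or CellTiter Glo viability on paired plates.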
# [3] = target: Nuclear receptor subfamily 1 group I member 2 (Rattus norvegicus) (UniProt Q9R1A7); experiment: qHTS assay for small molecule activators of the rat pregnane X receptor (rPXR) signaling pathway (AID 651751; call rule not given here; also: 0% is about no effect); conditions: rPXR reporter cells, luciferase (One-Glo), 24 h
# JEG-3 = experiment: Primary qHTS to identify gynecologic anti-cancer compounds using libraries of approved drugs and bioactive compounds (AID 1345084); conditions: Gynecologic cancer cell panel viability, ATPlite luminescence, 48 h; series mostly up to 57.5 µM; also: nearly all actives have a fitted effect of over 55% in size; also: potency is read from the fitted curve at half-maximal effect
# Outline: as §1
# [4] = at 45.9 µM (top of the series), tumour line B
# [5] = at 46.1 µM (top of the series), tumour line C
# [6] = at 20 µM (top of the series), tumour line C
# Nuclear receptor subfamily 1 group I member 2 (Rattus norvegicus), sequence (Q9R1A7 whole entry, looked up): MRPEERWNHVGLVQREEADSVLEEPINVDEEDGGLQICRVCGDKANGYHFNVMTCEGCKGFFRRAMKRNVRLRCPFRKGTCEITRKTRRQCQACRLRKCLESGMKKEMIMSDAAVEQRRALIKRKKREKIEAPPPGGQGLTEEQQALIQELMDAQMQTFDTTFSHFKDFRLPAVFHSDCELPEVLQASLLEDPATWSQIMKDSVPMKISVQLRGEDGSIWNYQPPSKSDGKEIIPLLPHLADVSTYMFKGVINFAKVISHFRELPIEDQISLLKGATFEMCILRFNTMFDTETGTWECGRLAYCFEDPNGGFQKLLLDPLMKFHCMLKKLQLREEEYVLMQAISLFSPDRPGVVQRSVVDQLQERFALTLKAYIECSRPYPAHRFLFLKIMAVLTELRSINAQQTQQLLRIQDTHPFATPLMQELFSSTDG
smiles,measurement,setting,value
O=C(O)c1ccc(-n2nc(-c3ccccc3O)nc2-c2ccccc2O)cc1,Potency,PA-1,8.91 µM (active)
same,Potency,SKOV3,inactive
CC(C)NCC(O)c1ccc(NS(C)(=O)=O)cc1 (stereo not drawn),"activity, negative = cell killing",[1]; [4],-3.14% and -4.61%
same,"activity, negative = cell killing","[1]; at 45.9 µM (top of the series), tumour line D",-13.7% and -17.7%
same,"activity, negative = cell killing","[1]; at 46 µM (top of the series), tumour line A",-32.2%
same,"activity, negative = cell killing",[1]; [5],-4.94% and -17%
same,Potency,astro,inactive
NC1(c2ccc(-c3nc4ccn5c(=O)[nH]nc5c4cc3-c3ccccc3)cc2)CCC1,Potency,OV90,2 µM (active)
same,Potency,PA-1,22.4 µM (active)
same,Potency,SKOV3,11.2 µM (active)
same,Potency,Tov112D,inactive
COC(=O)Nc1nc2ccc(Sc3ccccc3)cc2[nH]1,Potency,OV90,10 µM (active)
same,Potency,PA-1,1.41 µM (active)
same,Potency,Tov-21-G,2.82 µM (active)
same,Potency,Tov112D,1.41 µM (active)
same,"activity, negative = cell killing",[1]; [6],-28.6%
same,Potency,[1]; tumour line A,0.224 µM (active)
same,Potency,astro,0.631 µM (active)
Oc1c(Cl)cc(Cl)c2cccnc12,Potency,PA-1,12.6 µM (active)
same,Potency,Tov-21-G,28.2 µM (active)
same,"activity, negative = cell killing",[1]; [5],-48.9%
same,Potency,[1]; tumour line A,15.8 µM (active)
same,Potency,[1]; tumour line B,8.91 µM (active)
same,"activity change, negative = inhibition",[2]; HiBiT,-16.5%
same,"activity change, negative = inhibition",[2]; Viability,-8.17%
N[C@@H](Cc1ccc(O)c(O)c1)C(=O)O,"activity, negative = cell killing",[1]; [5],28.9%
same,Potency,[1]; tumour line A,12.6 µM (active)
same,max response,[3],-10%
CC(C)OC(=O)C(C(=O)OC(C)C)=C1SC=CS1,Potency,OV90,inactive
same,Potency,PA-1,inactive
same,Potency,SKOV3,25.1 µM (active)
same,Potency,Tov-21-G,inactive
same,Potency,Tov112D,inactive
same,"activity, negative = cell killing",[1]; [5],-18.3%
same,Potency,[1]; tumour line A,11.2 µM (active)
same,Potency,astro,inactive
N=C(N)c1ccc(OCCCCCOc2ccc(C(=N)N)cc2)cc1,Potency,JEG-3,inactive
same,Potency,PA-1,5.01 µM (active)
same,Potency,Tov-21-G,inactive
same,Potency,Tov112D,inactive
CCN(CC)CC#CCOC(=O)C(O)(c1ccccc1)C1CCCCC1 (stereo not drawn),"activity, negative = cell killing",[1]; [4],-22.3%
same,Potency,[1]; tumour line A,10 µM (active)
same,Potency,[1]; tumour line C,20.6 µM (active)
same,Potency,astro,inactive
CC(C)(C)C(=O)OCOP(=O)(COCCn1cnc2c(N)ncnc21)OCOC(=O)C(C)(C)C,"activity, negative = cell killing",[1]; [5],-7.63%
CCCCc1oc2ccc(NS(C)(=O)=O)cc2c1C(=O)c1ccc(OCCCN(CCCC)CCCC)cc1,Potency,JEG-3,inactive
same,Potency,astro,20 µM (active)
same,"activity change, negative = inhibition",[2]; HiBiT,-10.2%
CCCCOc1ccc(CC(=O)NO)cc1,Potency,OV90,inactive
same,"activity, negative = cell killing",[1]; [6],38.6%
same,"activity, negative = cell killing","[1]; at 21.2 µM (top of the series), tumour line B",-16.2%
same,"activity, negative = cell killing","[1]; at 21.2 µM (top of the series), tumour line D",-14.5%
same,Potency,[1]; tumour line A,11.2 µM (active)
C[C@@H](NCCCc1cccc(C(F)(F)F)c1)c1cccc2ccccc12,Potency,JEG-3,inactive
same,Potency,Tov-21-G,inactive
same,Potency,Tov112D,inactive
same,Potency,astro,22.4 µM (active)
same,"activity change, negative = inhibition",[2]; HiBiT,14%
same,"activity change, negative = inhibition",[2]; Viability,-23.6%
COc1ccc2cc3[n+](cc2c1OC)CCc1cc2c(cc1-3)OCO2,Potency,OV90,5.62 µM (active)
same,Potency,Tov-21-G,inactive
same,Potency,astro,6.31 µM (active)
same,max response,[3],6.2%
